Measurements: PubChem BioAssay AID1626 (SRMLSC, 2009)
The whole screen tested about 220,000 compounds, of which about 2,000 (0.91%) were called active. Another 2% or so got no clear call; they are omitted. Not all results are given here. Potency and affinity values are given separately. A number with no mark means an inactive call. Rule as the data show it: inconclusive = inhibition above about 80% without an active follow-up result; inactive = below that; test concentration not stated here.

Assay: M. tuberculosis H37Rv growth inhibitors, H37Rv strain (AID 1626);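 also: bacteria incubated seven days before Alamar blue readout; 0% = bacteria only wells and 100% = bacteria with antibiotic wells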
Conditions: active compounds read high, concentration not given here

Compound | inhibition [%]
COc1ccc(NC(=O)C(=O)N/N=C(\C)CC(=O)Nc2ccccn2)c(OC)c1 | -16.2
NS(=O)(=O)c1ccc(NC(=O)CCC2CCCCC2)cc1 | -3.12
CC1CCN(C(=O)CCc2ccc(Oc3cc([N+](=O)[O-])cc([N+](=O)[O-])c3)cc2)CC1 | 71.9
O=C(CCc1ccc(Oc2cc([N+](=O)[O-])cc([N+](=O)[O-])c2)cc1)N1CCCCC1 | 3.78
CC1(C)S/C(=N/N=C/c2ccco2)NC1=O | 3.45
CCOc1ccc(-n2c(N)c(C(=O)N3CCN(C)CC3)sc2=S)cc1 | 2.86
CN(C)S(=O)(=O)N1CCN(c2ccc([N+](=O)[O-])c(N3CCOCC3)c2)CC1 | 6.14
Cc1c(O)ccc(-c2n[nH]c(C(=O)O)c2-c2nc3ccccc3s2)c1O | -16.8
O=C(CC(Sc1n[nH]c(-c2ccccc2)n1)c1ccccc1)NCc1ccccc1 (centres undefined) | -4.33
O=C(NCc1c(F)cccc1F)c1cc(COc2c(F)cccc2F)on1 | 4.13
COC(=O)OCC12CCC(O1)C1(C)C(=O)OCC21 (centres undefined) | 2.41
COC(/C=C/Nc1ccc(Br)cc1)=C(C#N)C#N | -3.61
CC1CCN(CCC(=O)NN)CC1 | 1.23
CCOC(=O)/C(C#N)=N/Nc1ccccc1OC | 12.6
COc1ccc(-c2cc(C3CCN(c4cc(Cl)nc(N)n4)CC3)[nH]n2)cc1 | 4.7
Nc1nc(Cl)cc(N2CCC(c3cc(-c4ccc(Cl)cc4Cl)n[nH]3)CC2)n1 | 8.57
O=c1c2c3c(sc2nc2n1N=C(c1cccs1)CS2)CCCC3 | 3.06
CC(=O)Nc1ccc(S(=O)(=O)N2CCN(CCN3CCOCC3)CC2)cc1Cl | -2.42
O=C(Nc1nc(-c2cc(F)ccc2F)cs1)C1=NN(c2ccccc2)C(=O)CC1 | 8.23
Cc1onc(-c2ccccc2)c1C(=O)Nc1nc(-c2cc(F)ccc2F)cs1 | -3.02
O=C(Nc1nc2ccc(F)cc2s1)c1cccs1 | -2.98
O=C(CCc1ccccc1)Nc1nc2c(F)cc(F)cc2s1 | 12.2
O=C(NNc1nc2c(F)cc(F)cc2s1)c1ccccc1 | 6.46
O=C(Nc1nc2ccccc2s1)c1ccc(F)cc1 | 2.23
S=C(NCC1CCCO1)Nc1ccccc1Cl (centres undefined) | -6.63

Compound | inhibition [%]
CC(C)(C)C(O)(CC#CCN1CCCC1)c1ccccc1 (centres undefined) | -4.05
O=C(NCC1OCCc2ccccc21)C1COc2ccccc2O1 (centres undefined) | 9.06
Cc1cccc(NC(=O)C2(c3cccs3)CCOCC2)n1 | -3.03
CCn1c(=O)cc(N2CCN(C(=O)c3ccco3)CC2)[nH]c1=O | 11.9
O=C(COC(=O)C1CC1)Nc1ccc2[nH]c(=O)[nH]c2c1 | 1.3
CCOC(=O)CSc1cc(C)nc2ccc(OC)cc12 | -0.58
COC(=O)CSc1cc(C)nc2ccc(OC)cc12 | 10.7
CCCCOC(=O)C1=C(C)Nc2ncnn2C1c1cccc(OC)c1 (centres undefined) | -2.89
Cc1[nH]c2ccccc2c1/C=N/NC(=O)CNC(=O)c1ccccc1 | -7.99
Cc1cc(C)n(CC(C)NCc2cn[nH]c2-c2ccc(C)c(C)c2)n1 (centres undefined) | 1.18
CC1=C(/C=C/C(C)=C/C=C/C(C)=C\C(=O)O)C(C)(C)CCC1 | -10.9
CC1=C(/C=C/C(C)=C/C=C/C(C)=C/C(=O)O)C(C)(C)CCC1 | -5.32
CN(C)c1ccc(N=Nc2ccccc2C(=O)OCC(=O)NC2CCCC2)cc1 | 46
CN(C)c1ccc(N=Nc2ccccc2C(=O)OCC(=O)N(C)C2CCCCC2)cc1 | 27.3
Nc1cc(C(=O)c2cccs2)ccc1Cl | -7.59
Cc1ncc([N+](=O)[O-])n1CC(=O)NC(C)(C)C | -1.73
CC(=O)N/C(=C\c1ccc(F)cc1)C(=O)N(C)C | -5.54
COc1ccc(N2CCN(C(CNC(=O)c3cccc(Cl)c3)c3cccnc3)CC2)cc1 (centres undefined) | -9.59
OC(CNCCc1ccccc1)COc1ccc(OCC(O)CNCCc2ccccc2)cc1 (centres undefined) | -6.51
COc1ccc(CCNCC(O)COc2cccc(Br)c2)cc1 (centres undefined) | -1.52
CCN(CC)S(=O)(=O)c1ccc(N2CCOCC2)c(NC(=O)c2cccc3ccccc23)c1 | 11.2
CC1CN(C(=O)c2cccc(S(=O)(=O)N3CCOCC3)c2)CC(C)O1 (centres undefined) | -11.8
Cc1ccccc1-n1ncc(C(C)NC(=O)c2ccccc2)c1C (centres undefined) | -0.68
O=C(NCc1ccccc1)NC(=O)c1ccccc1 | -2.58
COCCN=C1Sc2nc3cc(C)c(C)cc3cc2CN1Cc1cccs1 | 10

Compound | inhibition [%]
COCCN=C1Sc2nc3ccc(C)cc3cc2CN1Cc1ccco1 | -8.23
O=C(O)c1cn(-c2ccc(F)c(F)c2)c2c(F)c(F)c(F)c(F)c2c1=O | 6.77
Cc1c(-n2cc(C(=O)O)c(=O)c3cc(F)c(N4CCCC4)c(F)c32)c(=O)n(-c2ccccc2)n1C | 3.58
COC(=O)c1c(N2C(=O)[C@H]3[C@@H](C2=O)[C@]2(C(=O)Nc4c2ccc(C)c4C)N2CCC[C@@H]32)sc(C)c1C | 4.68
CN(C)c1ccc(/C=N/N=C(N)N)cc1[N+](=O)[O-] | -2.01
O=c1c2cc(NC(=S)N3CCCC3)ccc2nc2n1CCCCC2 | 5.39
O=C(O)C12C[C@H]3C[C@@H](C1)CC(n1ncc(N4CCN(c5ccccc5)CC4)c(Cl)c1=O)(C3)C2 | -7.44
CCc1ccc(N=CC2=C(O)CC(c3ccco3)CC2=O)cc1 (centres undefined) | 81
Cc1ccc(N=CC2=C(O)CC(c3ccco3)CC2=O)cc1 (centres undefined) | -4.64
COC(=O)c1[nH]c2cccc(OC)c2c1NC(=O)CCN1CCC(C(N)=O)CC1 | -3.72
CNC(=O)c1csc(-c2ccc(C)cc2)n1 | -5.14
O=C(O)c1ccc(-c2nc(-c3ccccc3)cs2)cc1 | -1.73
O=C(O)c1ccc(-c2nc(-c3ccc(Cl)c(Cl)c3)cs2)cc1 | 8.4
CNC(=O)c1csc(-c2ccncc2)n1 | -3.82
CC(C)OCCCNS(=O)(=O)c1ccc2c(c1)OCCO2 | 2.36
CN(C(=O)CO/N=C/c1ccc(OC(F)F)cc1)C1CCS(=O)(=O)C1 (centres undefined) | 8.36
CCOc1ccc(-c2cc(CCCC(=O)Nc3cc(OC)ccc3OC)no2)cc1 | 9.58
CCOc1ccc(-c2cc(CCCC(=O)NCCc3ccccc3)no2)cc1 | 4.69
CCOc1ccc(-c2cc(CCCC(=O)NCCCOC)no2)cc1 | 4.11
CCOc1ccc(-c2cc(CCCC(=O)NCCC(C)C)no2)cc1 | -2.14
C=CCNc1nc(-c2ccccn2)nnc1-c1ccccc1 | 37
CN(C)c1nc(-c2ccccn2)nnc1-c1ccccc1 | 68
Cc1ccn(C(=O)c2cc3c(C)nn(-c4ccccc4)c3s2)n1 | 10.1
CC(C)(O)C(=O)NNC(=S)Nc1ccc(F)c(Cl)c1 | 14.7
COC(=O)C1=C(SC)N(c2ccc(OC)cc2)C(c2ccccc2)CC1=O (centres undefined) | -3.65

Compound | inhibition [%]
O=C1c2ccccc2NC(c2ccc3c(c2)OCCO3)N1c1ccc2c(c1)OCCO2 (centres undefined) | -7.93
Cc1ccc(N2C(=O)C(CN3CCCC3)C2c2ccccc2)cc1 (centres undefined) | 27.1
Cc1ccc(N2C(=O)C(CN(C)C)C2c2ccccc2)cc1 (centres undefined) | -4.35
COc1ccc(N2C(=O)C3CCCN3C2c2ccccc2F)cc1 (centres undefined) | -5.95
O=C(O)C1CC(=O)N(c2ccc3c(c2)OCCO3)C1 (centres undefined) | 5.06
O=C(NN1CCOCC1)c1cc(-c2ccc(Br)cc2)nc2ccccc12 | 7.15
CC(=O)NCCC(=O)Nc1ccc(F)cc1C | -1.47
Cc1nn(-c2cccc([N+](=O)[O-])c2)c(N)c1-c1ccccc1 | 7.18
COCCNc1nc(-c2ccc(OC)cc2)c(-c2ccc(OC)cc2)s1 | 15.7
Cc1csc(Cn2c(CN(C)C)nc3ccccc3c2=O)n1 | 5.39
COc1cc([N+](=O)[O-])cc(CN2CCCCC2)c1O | 2.21
O=C(CN1CCc2ccccc2C1)NC1CCCC1 | -13.6
CC(=O)N(Cc1c(C)nn(-c2ccccc2)c1Cl)c1ccc(Cl)cc1 | -13.6
CCC(=O)N(Cc1c(C)nn(-c2ccccc2)c1Cl)c1ccc(Cl)cc1 | 8.67
CCn1cc(C(=O)OCC(=O)c2ccc(Cl)cc2)c(=O)c2ccc(C)nc21 | -8.38
O=C1CC(c2ccc(F)cc2)Sc2nc(C34CC5CC(CC(C5)C3)C4)nn21 (centres undefined) | 5.92
Cc1ccc(SCn2nnc3ccccc3c2=O)c(C)c1 | -6.38
COc1ccc2nc(/C=N/NC(=O)[C@@H]3CCCN3C(=O)OC(C)(C)C)ccc2c1 | -1.11
O=C(COc1ccc(Cl)cc1)Nc1nnc(-c2ccco2)o1 | 0.85
CC(=O)Nc1cccc(-c2nnc(-c3ccccc3)o2)c1 | -12.3
O=C(NCc1nnc2n1CCCCC2)c1ccc(Cl)cc1Cl | -8.85
CC(=O)Nc1ccc2c(c1)CCCC2 | 0.76
Clc1ccc(-c2nnc(NC3=NCCCCC3)o2)cc1 | -12.1
O=C(COc1ccccc1)Nc1nnc(-c2ccccc2)o1 | 12.6
